For one sequence, binding signal results are on record in paper PMC7862700, “An all-to-all approach to the identification of sequence-specific readers for epigenetic DNA modifications on cytosine”.

Holding throughout (assay): DAPPL (digital affinity profiling via proximity ligation, sequencing); 10 mM Tris-HCl pH 7.5, 50 mM NaCl, 1 mM DTT, 4% glycerol, room temperature, 30 min; GST-TFs on glutathione beads, 16-mer random dsDNA library, 0.1% formaldehyde crosslink after washing; high values mean tight binding
The target in one assay is T1, FEV (Homo sapiens, UniProt Q99581 1-238).
T1 sequence: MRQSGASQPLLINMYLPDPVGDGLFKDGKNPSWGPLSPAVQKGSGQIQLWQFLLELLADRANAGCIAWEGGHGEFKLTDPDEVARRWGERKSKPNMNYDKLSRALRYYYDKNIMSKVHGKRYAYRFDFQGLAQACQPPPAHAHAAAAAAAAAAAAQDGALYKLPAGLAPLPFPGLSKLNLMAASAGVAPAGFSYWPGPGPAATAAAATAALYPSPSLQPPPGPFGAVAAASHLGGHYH
Particulars: protein: recombinant; tags: N-terminal GST; dsDNA, one strand shown. Put shortly:
(§1)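 Pools were built from human transcription factors expressed in yeast as GST fusions, captured on glutathione beads and DNA-barcoded, along with a tag-only sample. Incubation with 200 nmole of a 16-mer random double-stranded DNA library lasted 30 min at room temperature in Tris/NaCl/DTT/glycerol buffer, and was followed by washing, 0.1% formaldehyde crosslinking, proximity ligation, PCR amplification and Illumina NextSeq500 sequencing. Binding signal is the quotient of each hexamer's read frequency for a factor and its frequency for the tag-only sample.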

A further assay has as its target ETV5 (Homo sapiens, UniProt P41161 1-510). The conditions noted are these: protein: recombinant; tags: N-terminal GST; dsDNA, one strand shown. Put shortly: as §1
For another assay, the target named is HSF1 (Homo sapiens, UniProt Q00613 1-529). Particulars: protein: recombinant; tags: N-terminal GST; chain copies: 3; dsDNA, one strand shown. Summed up: as §1
Chain of HSF1 (Q00613 whole entry): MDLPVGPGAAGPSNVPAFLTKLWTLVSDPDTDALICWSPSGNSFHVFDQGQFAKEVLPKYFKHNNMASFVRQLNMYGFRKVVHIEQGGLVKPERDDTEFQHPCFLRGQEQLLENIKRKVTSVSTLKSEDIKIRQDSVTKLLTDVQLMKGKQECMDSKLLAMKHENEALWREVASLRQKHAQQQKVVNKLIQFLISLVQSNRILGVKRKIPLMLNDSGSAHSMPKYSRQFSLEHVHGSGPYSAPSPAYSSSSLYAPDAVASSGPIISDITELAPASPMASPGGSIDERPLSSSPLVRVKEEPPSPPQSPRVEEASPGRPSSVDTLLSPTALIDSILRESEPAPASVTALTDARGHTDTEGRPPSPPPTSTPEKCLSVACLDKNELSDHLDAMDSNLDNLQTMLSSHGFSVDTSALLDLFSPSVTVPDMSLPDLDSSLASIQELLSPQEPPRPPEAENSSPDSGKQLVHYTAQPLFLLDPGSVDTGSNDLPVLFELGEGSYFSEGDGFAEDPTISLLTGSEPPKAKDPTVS
The next assay concerns the target T2, SPIC (Homo sapiens, UniProt Q8N5J4 1-248).
T2 sequence: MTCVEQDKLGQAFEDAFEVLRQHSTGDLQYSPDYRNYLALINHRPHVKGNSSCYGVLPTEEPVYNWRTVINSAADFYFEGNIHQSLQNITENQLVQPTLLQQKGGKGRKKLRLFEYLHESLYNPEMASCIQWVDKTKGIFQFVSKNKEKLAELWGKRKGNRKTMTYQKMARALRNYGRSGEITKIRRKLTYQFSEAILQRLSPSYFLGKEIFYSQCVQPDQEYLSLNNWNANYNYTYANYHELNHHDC
The conditions noted are these: protein: recombinant; tags: N-terminal GST; dsDNA, one strand shown. Put shortly:
as §1

The target in the next assay is ELF4 (Homo sapiens, UniProt Q99607 1-663). Particulars: protein: recombinant; tags: N-terminal GST; dsDNA, one strand shown. Put shortly:
as §1

Another assay addresses T3, ELK4 (Homo sapiens, UniProt P28324-2 1-405).
T3 sequence: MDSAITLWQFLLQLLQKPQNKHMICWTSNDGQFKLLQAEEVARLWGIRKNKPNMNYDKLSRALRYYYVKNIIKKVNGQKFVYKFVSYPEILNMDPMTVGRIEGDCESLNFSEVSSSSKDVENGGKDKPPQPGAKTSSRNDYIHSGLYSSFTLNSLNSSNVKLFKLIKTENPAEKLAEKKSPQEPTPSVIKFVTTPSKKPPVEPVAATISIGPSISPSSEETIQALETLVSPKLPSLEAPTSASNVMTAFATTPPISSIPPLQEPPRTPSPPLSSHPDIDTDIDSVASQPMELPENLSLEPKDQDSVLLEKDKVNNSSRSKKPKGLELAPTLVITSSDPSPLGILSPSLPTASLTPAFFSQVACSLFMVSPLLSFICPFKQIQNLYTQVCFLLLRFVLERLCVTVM
Particulars: protein: recombinant; tags: N-terminal GST; dsDNA, one strand shown. Put shortly: as §1

The target of the next assay is T4, ETV2 (Homo sapiens, UniProt O00321 1-342).
T4 sequence: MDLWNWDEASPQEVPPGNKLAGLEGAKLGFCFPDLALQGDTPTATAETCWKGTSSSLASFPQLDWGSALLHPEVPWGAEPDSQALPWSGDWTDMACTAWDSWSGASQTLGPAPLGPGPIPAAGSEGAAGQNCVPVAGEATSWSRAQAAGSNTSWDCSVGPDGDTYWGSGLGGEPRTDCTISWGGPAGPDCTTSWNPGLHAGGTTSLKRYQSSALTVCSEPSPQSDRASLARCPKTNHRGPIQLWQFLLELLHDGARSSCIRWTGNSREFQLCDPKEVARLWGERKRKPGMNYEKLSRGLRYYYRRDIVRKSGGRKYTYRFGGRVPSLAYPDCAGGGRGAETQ
The conditions noted are these: protein: recombinant; tags: N-terminal GST; dsDNA, one strand shown. Put shortly:
as §1

A further assay has as its target T5, ELF3 (Homo sapiens, UniProt P78545 1-371).
T5 sequence: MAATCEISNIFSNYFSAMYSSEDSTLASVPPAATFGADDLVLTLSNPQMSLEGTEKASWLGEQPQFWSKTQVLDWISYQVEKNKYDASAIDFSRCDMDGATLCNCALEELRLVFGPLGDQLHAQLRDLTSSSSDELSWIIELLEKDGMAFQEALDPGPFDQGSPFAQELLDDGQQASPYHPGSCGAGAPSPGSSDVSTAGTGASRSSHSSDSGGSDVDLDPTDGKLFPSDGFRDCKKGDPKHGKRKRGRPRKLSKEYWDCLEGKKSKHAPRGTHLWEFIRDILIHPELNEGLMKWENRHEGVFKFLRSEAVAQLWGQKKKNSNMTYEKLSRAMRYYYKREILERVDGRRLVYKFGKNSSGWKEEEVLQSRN
Particulars: protein: recombinant; tags: N-terminal GST; dsDNA, one strand shown. Summed up: as §1

A further assay concerns the target CRX (Homo sapiens, UniProt O43186 1-299). The conditions noted are these: protein: recombinant; tags: N-terminal GST; dsDNA, one strand shown. Summed up:
as §1

The target of the next assay is ETV1 (Homo sapiens, UniProt P50549 1-477). Particulars: protein: recombinant; tags: N-terminal GST; dsDNA, one strand shown. Put shortly: as §1
Chain of ETV1 (P50549 whole entry): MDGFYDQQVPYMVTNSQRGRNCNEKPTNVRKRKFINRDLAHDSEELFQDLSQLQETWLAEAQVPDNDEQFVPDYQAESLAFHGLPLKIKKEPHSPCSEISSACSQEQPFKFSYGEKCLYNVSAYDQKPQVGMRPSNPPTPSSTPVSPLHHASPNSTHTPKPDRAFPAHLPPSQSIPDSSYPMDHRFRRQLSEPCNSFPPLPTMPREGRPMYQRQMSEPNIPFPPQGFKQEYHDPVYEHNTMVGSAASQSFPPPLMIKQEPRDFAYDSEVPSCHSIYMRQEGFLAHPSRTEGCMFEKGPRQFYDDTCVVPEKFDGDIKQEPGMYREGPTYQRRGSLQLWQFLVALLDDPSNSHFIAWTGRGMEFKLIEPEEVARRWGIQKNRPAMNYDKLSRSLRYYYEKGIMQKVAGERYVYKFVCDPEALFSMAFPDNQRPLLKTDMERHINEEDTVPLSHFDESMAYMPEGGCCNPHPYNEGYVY
The target of the next assay is T6, ERF (Homo sapiens, UniProt P50548 1-548).
T6 sequence: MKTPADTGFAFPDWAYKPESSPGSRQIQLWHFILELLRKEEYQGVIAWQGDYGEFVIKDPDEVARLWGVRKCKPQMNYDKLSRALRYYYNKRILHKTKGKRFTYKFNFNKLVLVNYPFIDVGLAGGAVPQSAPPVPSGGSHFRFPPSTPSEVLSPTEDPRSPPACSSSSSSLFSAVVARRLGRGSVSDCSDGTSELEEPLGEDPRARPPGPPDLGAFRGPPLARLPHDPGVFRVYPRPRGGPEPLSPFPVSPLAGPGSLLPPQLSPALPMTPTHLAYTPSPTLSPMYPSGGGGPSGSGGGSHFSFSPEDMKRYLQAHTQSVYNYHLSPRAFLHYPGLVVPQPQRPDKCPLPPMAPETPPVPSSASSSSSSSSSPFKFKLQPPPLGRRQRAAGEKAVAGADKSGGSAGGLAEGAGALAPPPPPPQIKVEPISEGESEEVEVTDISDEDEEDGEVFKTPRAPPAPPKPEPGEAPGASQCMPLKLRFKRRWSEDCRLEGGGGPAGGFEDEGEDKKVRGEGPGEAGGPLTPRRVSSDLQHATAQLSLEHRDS
Particulars: protein: recombinant; tags: N-terminal GST; dsDNA, one strand shown. Summed up: as §1

The next assay deals with T7, ETV3L (Homo sapiens, UniProt Q6ZN32 1-361).
T7 sequence: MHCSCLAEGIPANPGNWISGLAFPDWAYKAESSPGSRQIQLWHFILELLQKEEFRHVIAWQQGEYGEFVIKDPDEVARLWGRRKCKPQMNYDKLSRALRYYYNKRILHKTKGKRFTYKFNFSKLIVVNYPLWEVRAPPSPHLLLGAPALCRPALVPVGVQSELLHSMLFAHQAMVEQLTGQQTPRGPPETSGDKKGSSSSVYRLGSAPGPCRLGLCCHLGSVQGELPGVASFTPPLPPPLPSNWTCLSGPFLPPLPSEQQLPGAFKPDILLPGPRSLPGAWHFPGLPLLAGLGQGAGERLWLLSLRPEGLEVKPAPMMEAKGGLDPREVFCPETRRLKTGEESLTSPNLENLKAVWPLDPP
Particulars: protein: recombinant; tags: N-terminal GST; dsDNA, one strand shown. Put shortly:
as §1

In the next assay the target is T8, ETS2 (Homo sapiens, UniProt P15036 1-469).
T8 sequence: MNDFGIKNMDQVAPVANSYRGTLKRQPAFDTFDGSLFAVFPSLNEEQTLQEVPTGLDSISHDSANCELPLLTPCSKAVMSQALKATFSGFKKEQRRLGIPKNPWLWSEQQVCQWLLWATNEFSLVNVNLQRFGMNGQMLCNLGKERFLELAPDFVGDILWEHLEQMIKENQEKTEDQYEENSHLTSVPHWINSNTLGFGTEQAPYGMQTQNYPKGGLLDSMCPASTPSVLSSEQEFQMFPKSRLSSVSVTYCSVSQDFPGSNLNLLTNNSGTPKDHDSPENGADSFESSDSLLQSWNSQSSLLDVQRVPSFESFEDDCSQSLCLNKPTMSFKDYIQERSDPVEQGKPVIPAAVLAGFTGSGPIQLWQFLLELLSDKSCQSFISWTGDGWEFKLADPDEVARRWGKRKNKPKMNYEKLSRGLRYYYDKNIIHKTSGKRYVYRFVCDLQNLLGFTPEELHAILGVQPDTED
The conditions noted are these: protein: recombinant; tags: N-terminal GST; dsDNA, one strand shown. Put shortly: as §1

The target in the next assay is T9, SPDEF (Homo sapiens, UniProt O95238 1-335).
T9 sequence: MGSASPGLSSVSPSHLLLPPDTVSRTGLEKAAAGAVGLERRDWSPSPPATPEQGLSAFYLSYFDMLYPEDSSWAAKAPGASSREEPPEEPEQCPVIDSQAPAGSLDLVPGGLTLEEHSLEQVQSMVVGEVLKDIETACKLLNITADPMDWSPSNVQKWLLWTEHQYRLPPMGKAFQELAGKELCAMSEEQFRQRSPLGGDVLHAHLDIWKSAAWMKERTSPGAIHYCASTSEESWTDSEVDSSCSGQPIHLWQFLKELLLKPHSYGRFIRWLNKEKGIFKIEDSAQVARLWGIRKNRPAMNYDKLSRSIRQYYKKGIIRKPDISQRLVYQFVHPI
The conditions noted are these: protein: recombinant; tags: N-terminal GST; dsDNA, one strand shown. Summed up: as §1

The next assay has as its target T10, ETV7 (Homo sapiens, UniProt Q9Y603 1-341).
T10 sequence: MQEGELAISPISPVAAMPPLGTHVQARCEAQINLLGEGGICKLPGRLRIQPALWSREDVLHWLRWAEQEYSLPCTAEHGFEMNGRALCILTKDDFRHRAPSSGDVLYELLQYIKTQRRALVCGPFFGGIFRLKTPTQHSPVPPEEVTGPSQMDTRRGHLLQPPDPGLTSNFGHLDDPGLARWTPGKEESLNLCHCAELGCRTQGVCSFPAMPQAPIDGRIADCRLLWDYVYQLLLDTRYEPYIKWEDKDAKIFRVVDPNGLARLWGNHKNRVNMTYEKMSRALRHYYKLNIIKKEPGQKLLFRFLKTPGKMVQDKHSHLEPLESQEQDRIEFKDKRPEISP
The conditions noted are these: protein: recombinant; tags: N-terminal GST; dsDNA, one strand shown. Summed up: as §1

The target of a further assay is T11, ELF5 (Homo sapiens, UniProt Q9UKW6-2 1-255).
T11 sequence: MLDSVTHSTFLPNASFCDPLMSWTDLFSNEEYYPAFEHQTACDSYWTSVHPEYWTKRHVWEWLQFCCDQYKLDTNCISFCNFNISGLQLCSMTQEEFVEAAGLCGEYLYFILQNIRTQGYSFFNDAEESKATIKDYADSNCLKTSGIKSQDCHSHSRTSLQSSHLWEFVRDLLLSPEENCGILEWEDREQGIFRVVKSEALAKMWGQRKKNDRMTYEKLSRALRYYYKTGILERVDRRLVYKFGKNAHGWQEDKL
Particulars: protein: recombinant; tags: N-terminal GST; dsDNA, one strand shown. Put shortly: as §1

A further assay has as its target T12, ETV3 (Homo sapiens, UniProt P41162-2 1-143).
T12 sequence: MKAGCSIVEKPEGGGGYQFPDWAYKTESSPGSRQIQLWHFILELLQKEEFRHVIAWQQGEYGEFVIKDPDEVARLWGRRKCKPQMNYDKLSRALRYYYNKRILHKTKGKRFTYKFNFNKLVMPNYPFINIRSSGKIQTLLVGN
The conditions noted are these: protein: recombinant; tags: N-terminal GST; dsDNA, one strand shown. Put shortly: as §1

In the next assay the target is ETV6 (Homo sapiens, UniProt P41212 1-452). The conditions noted are these: protein: recombinant; tags: N-terminal GST; dsDNA, one strand shown. Summed up: as §1
Chain of ETV6 (P41212 whole entry): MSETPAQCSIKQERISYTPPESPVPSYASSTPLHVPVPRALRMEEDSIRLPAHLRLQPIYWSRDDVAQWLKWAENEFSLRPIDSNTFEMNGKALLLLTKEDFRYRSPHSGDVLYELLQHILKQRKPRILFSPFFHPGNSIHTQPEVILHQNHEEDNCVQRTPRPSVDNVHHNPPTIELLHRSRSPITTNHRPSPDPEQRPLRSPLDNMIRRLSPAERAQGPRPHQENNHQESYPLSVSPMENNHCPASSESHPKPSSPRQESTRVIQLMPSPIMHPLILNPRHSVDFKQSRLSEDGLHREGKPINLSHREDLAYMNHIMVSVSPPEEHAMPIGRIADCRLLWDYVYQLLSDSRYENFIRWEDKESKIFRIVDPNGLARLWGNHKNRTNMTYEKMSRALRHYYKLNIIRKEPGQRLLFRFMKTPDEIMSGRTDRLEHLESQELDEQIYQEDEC

Chain of ETV5 (P41161 whole entry): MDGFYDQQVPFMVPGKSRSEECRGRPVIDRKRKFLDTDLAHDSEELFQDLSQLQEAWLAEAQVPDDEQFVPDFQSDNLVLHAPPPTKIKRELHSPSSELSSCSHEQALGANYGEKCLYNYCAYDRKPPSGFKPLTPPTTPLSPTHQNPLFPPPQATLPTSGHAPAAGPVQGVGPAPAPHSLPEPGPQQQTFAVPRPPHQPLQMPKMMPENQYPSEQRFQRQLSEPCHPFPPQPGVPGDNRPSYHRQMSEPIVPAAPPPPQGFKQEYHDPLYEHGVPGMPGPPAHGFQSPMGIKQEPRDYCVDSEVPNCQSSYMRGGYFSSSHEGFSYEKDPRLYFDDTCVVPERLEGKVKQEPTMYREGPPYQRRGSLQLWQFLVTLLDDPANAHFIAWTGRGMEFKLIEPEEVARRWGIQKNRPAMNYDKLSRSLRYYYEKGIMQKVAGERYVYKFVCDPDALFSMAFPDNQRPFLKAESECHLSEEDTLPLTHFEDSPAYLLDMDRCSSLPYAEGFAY
Chain of ELF4 (Q99607 whole entry): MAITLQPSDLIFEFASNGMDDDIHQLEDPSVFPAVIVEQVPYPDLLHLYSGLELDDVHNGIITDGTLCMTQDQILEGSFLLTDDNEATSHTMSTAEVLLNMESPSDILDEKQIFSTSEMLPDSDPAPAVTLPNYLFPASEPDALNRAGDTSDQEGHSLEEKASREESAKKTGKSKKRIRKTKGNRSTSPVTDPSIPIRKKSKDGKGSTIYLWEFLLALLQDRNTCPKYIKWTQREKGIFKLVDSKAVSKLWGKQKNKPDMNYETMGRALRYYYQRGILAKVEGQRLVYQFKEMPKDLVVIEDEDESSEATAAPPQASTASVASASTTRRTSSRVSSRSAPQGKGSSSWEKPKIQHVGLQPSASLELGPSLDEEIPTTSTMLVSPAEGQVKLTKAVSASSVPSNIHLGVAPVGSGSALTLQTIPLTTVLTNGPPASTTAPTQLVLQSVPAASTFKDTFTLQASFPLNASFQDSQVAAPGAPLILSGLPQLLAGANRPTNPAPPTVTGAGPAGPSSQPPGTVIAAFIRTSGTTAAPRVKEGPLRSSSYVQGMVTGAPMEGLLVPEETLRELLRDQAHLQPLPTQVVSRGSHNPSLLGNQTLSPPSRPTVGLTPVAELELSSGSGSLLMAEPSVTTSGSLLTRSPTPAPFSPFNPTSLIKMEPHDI
Chain of CRX (O43186 whole entry): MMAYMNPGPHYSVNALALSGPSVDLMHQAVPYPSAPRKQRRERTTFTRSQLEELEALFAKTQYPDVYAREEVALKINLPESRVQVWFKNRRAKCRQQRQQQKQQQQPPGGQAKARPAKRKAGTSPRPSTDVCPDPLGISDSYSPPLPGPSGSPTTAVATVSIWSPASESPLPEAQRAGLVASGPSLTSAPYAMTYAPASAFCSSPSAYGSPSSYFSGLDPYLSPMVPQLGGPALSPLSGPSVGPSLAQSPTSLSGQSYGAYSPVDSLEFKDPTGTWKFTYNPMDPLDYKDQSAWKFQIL

Take TACTAC: the binding signal with FEV is 1.35 fold enrichment (6-mer frequency, TF over GST control); with ETV5, 1.33 fold enrichment (6-mer frequency, TF over GST control); with HSF1 it was 1.17 fold enrichment (6-mer frequency, TF over GST control); with SPIC, 1.26 fold enrichment (6-mer frequency, TF over GST control); with ELF4, 1.36 fold enrichment (6-mer frequency, TF over GST control); with ELK4, 1.19 fold enrichment (6-mer frequency, TF over GST control). The binding signal was 1.38 fold enrichment (6-mer frequency, TF over GST control) in the assay with ETV2; 1.08 fold enrichment (6-mer frequency, TF over GST control) with ELF3; 1.13 fold enrichment (6-mer frequency, TF over GST control) with CRX; 1.24 fold enrichment (6-mer frequency, TF over GST control) in the assay with ETV1; 1.3 fold enrichment (6-mer frequency, TF over GST control) with ERF; 1.41 fold enrichment (6-mer frequency, TF over GST control) with ETV3L. For the same sequence, the binding signal with ETS2 was 1.34 fold enrichment (6-mer frequency, TF over GST control); in the assay with SPDEF, 1.34 fold enrichment (6-mer frequency, TF over GST control); in the assay with ETV7, 1.47 fold enrichment (6-mer frequency, TF over GST control); with ELF5 it was 1.36 fold enrichment (6-mer frequency, TF over GST control); with ETV3, 1.29 fold enrichment (6-mer frequency, TF over GST control); with ETV6, 1.38 fold enrichment (6-mer frequency, TF over GST control).
